# Screening results: PubChem, National Center for Advancing Translational Sciences (NCATS)
# An excerpt weighted towards active compounds, which were near 2.8% of everything screened.
# Pol beta inh: DNA polymerase beta (human) inhibition; P06746; Pol beta primer extension/strand displacement, fluorescence kinetic; Potency, µM (top dose mostly 114 µM), usual class: inhibitors; 340,000 compounds, 1.3% hits
#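 Kinetic readout of DNA synthesis with strand displacement by Pol beta. Compound and 10 nM enzyme sit 15 min at room temperature; 50 nM substrate starts the reaction, read immediately and at 10 min.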
# PI5P4K alpha inh: blocks human PI5P4K alpha kinase activity; P48426; PI5P4Kalpha enzyme, ADP-Glo luminescence, 60 min; hits give low values; max response, %; 330,000 compounds, 1.2% hits; active = max response of -50% or lower; inconclusive = between -30% and -50%; inactive = -30% or higher; also: value at the top dose of about 77 µM
#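 Luminescence from ADP-Glo served as readout of PI5P4Kalpha activity in a qHTS format. Reaction: enzyme, substrate, compound, ATP at 5 microM final, 60 min at RT.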
# Pol kappa inh-1: inhibitors of human DNA polymerase kappa | Q9UBT6 | purified Pol kappa, fluorescent DNA synthesis assay, 10 min | Potency, µM (top dose mostly 107 µM), hits mostly inhibitors | 400,000 compounds, 0.53% hits | AID 588579
#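 Enzyme at 10 nM met test compounds for 15 min at room temperature. Substrate addition (50 nM final) began the reaction, which was monitored by fluorescence at 0 and 10 min.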
# WRN helicase inh: inhibitors of human WRN helicase; AID 651768; WRN helicase unwinding, fluorescent forked duplex, kinetic; Potency, µM (titrated, usually from 114 µM), actives largely listed as inhibitors; Q14191; 360,000 compounds, 0.46% hits; also: nearly all actives have a fitted effect of over 55% in size
#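 Kinetic red-fluorescence monitoring (525/598 nm) tracks WRN helicase activity after 100 nM fluorophore-quencher forked duplex and 2 mM ATP are added to 20 nM enzyme pretreated 15 min at room temperature with compound.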
# POLI inh: inhibitors of human DNA polymerase iota; Q9UNA4; AID 588590; Potency, µM (highest dose often 115 µM), usual class: inhibitors; Pol iota fluorescent replication assay, 10 min; 390,000 compounds, 1% hits
#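 Pol iota at 10 nM preincubated 15 min with compounds at room temperature; reaction started with fluorescent substrate, 50 nM final. Fluorescence read kinetically at 0 and 10 min; buffer-only wells as negative control.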
# Pol eta inh-1: inhibitors of human DNA polymerase eta | 390,000 compounds, 1.2% hits | Q9Y253 | recombinant Pol eta, fluorescent DNA replication assay | Potency, µM (doses to about 114 µM), actives largely listed as inhibitors
#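 Pol eta (10 nM) was preincubated with compounds for 15 min at room temperature, after which fluorescent replication substrate (50 nM final) was added to start the reaction. Fluorescence was read kinetically at 0 and 10 min.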
# Pol kappa inh-2: confirmation of human DNA polymerase kappa inhibitors; Potency, µM, actives largely listed as inhibitors; AID 720501; shares compounds with Pol eta inh-1; purified Pol-kappa, fluorescent strand-displacement substrate; 920 compounds, 76% hits
# Pol eta inh-2: Pol eta (human) inhibition, cherry-pick confirmation. Potency, µM, usual class: inhibitors. shares compounds with Pol eta inh-1. 2,600 compounds, 64% hits. Pol eta primer extension, TAMRA/BHQ fluorescence, 10 min
# Numbers stand for hits; - = inactive; ? = inconclusive; . = not tested or not shown; ! = a repeat was not active; [ ] = remark or other dose. Unless noted, calls follow the shape of the dose curve; as a rule, active = well fitted curve in the direction sought with a large enough effect; inconclusive = small, poorly fitted or top-dose-only effect, or another doubt; inactive = no such curve, though single readings can be large; an effect the other way counts as inactive or inconclusive.
SMILES,Pol beta inh,PI5P4K alpha inh,Pol kappa inh-1,WRN helicase inh,POLI inh,Pol eta inh-1,Pol eta inh-2,others
Cc1ccc(S(=O)(=O)c2nc(-c3ccco3)oc2SC(C)C)cc1,-,?,-,-,?,89.1µM,?,Pol kappa inh-2=?
COc1ccc2c(c1)c(=O)oc1c(C)c(OC(C)C(=O)N[C@@H](Cc3c[nH]c4ccc(O)cc34)C(=O)O)ccc12 (stereo partly specified),?,-,?,-[11.6 µM],?,20µM,47.8,
O=C(Nc1ccccc1F)Nc1cccc2ccc(O)cc12,-,?,-,-,-,-,.,
NC(=O)/C(=C\c1ccco1)NC(=O)c1ccc(Br)o1,.,-,-,-,-,-,.,
N=C1/C(=C\c2ccc(Br)o2)C(=O)N=C2SC(CC(=O)N3CCCCC3)=NN12,?,-66,32µM,?,?,22µM,85,
O=c1[nH]c(Nc2ccccn2)cc2ccccc12,.,-,-,-,?,?,.,
O=C(O)CCC(=O)N1N=C(c2ccco2)CC1c1cccs1 (stereo unspecified),?,?,-,-,-,-,.,
COc1cccc2c(=O)c3c([nH]c12)OC(C)(C)C3,.,-,-,-,-,-,.,
CCCCN(CCCC)C(=O)c1c[nH]c2ccc(S(=O)(=O)Nc3cccc(Cl)c3C)cc2c1=O,35µM,.,-,.,79µM,40µM,76,Pol kappa inh-2=15
Cc1cccc(-c2noc(CN(C(C)C)S(=O)(=O)c3ccc(Br)cc3)n2)c1,-,.,-,.,-,-,.,
Cn1c(=O)c(Nc2ccc(O)cc2)c2c3c(cccc31)C(=O)c1ccccc1-2,31.6µM,?,?,?,15.8µM,14.1µM,?,
Cc1nn2c(=O)cc(COC(=O)c3ccccc3NC(=O)C(C)Oc3ccccc3)nc2s1 (stereo unspecified),-,.,-,.,-,-,.,
O=c1c(Cc2ccccc2)c(O)ccn1C1CCCCCCC1,-,-,-,-,-,-,.,
Cc1ccn2cc(-c3ccc(O)c(O)c3)nc2c1,10µM,-,20µM,44.7µM,14.1µM,22.4µM,?,
CC(=O)c1c[nH]c(C(=O)NCc2ccccc2Cl)c1,-,-,-,-,-,-,.,
COC(=O)C(C)N1C(=O)S/C(=C\c2ccc(-c3ccc(C(=O)O)cc3C)o2)C1=O (stereo unspecified),39.8µM,?,31.6µM,?,?,10µM,42.6,
COc1cccc(CNC(=O)C(=O)NCC(c2ccc3c(c2)OCO3)N2CCOCC2)c1 (stereo unspecified),-,.,-,.,-,-,.,
Oc1c(Br)cc(C=Nc2ccc3nc(-c4ccccc4)[nH]c3c2)c(O)c1Br,?,-70.9,50.1µM,?,?,14.1µM,30.1,Pol kappa inh-2=9.47
COC(=O)C/C=N/N=C1/NC(=O)/C(=C/C(=O)O)S1,40µM,-71,45µM,-,14µM,40µM,48,
Cc1c(N=C2C=C(Br)C(=O)C(Br)=C2)c(=O)n(-c2ccccc2)n1C,40µM,-78,79µM,-[11.6 µM],4µM,?,60,
CC1=CN2C(=N)/C(=C/c3ccc([N+](=O)[O-])o3)C(=O)N=C2S1,17.8µM,-66.7,31.6µM,31.6µM,15.8µM,3.98µM,60.1,
C[n+]1ccccc1/C=C1\Sc2ccccc2N1CCO,-,-,-,-,-,-,.,
CCOc1ccc2nc(NC3=NC(C)(C)C=C(C)N3)nc(C)c2c1,-,-,-,-,-,-,.,
Cc1cc(C)c(OCC(O)CN2CCN(c3ccccn3)CC2)c(C)c1 (stereo unspecified),-,-,-,-,-,-,.,
CC(C)C(NC(=O)/C(=C\c1ccco1)NC(=O)c1ccco1)C(=O)O (stereo unspecified),22.4µM,-,?,-,-,20µM,.,Pol kappa inh-2=?
SMILES,Pol beta inh,PI5P4K alpha inh,Pol kappa inh-1,WRN helicase inh,POLI inh,Pol eta inh-1,Pol eta inh-2,others
CC1=CCC(C(=O)O)C(C(=O)NC2CCCCC2)C1 (stereo unspecified),28.2µM,-,-,-[11.6 µM],?,20µM,84.9,Pol kappa inh-2=84.4
O=C(O)c1c2c(nc3ccc(S(=O)(=O)N4CCC(C(=O)NC5CCCCCC5)CC4)cc13)CCCC2,39.8µM,-,79.4µM,-[11.6 µM],?,20µM,?,
COc1ccc(/C=C/C(=O)O)cc1S(=O)(=O)N1CCCc2ccccc21,?,-,-,-[11.6 µM],-,45µM,60,
O=C(CCn1cnc2ccccc2c1=O)Nc1ccc(S(=O)(=O)N2CCCC2)cc1,-,-,-,-,-,-,.,
CNC(=O)c1c[nH]c2ccc(S(=O)(=O)Nc3cccc(Cl)c3C)cc2c1=O,32µM,.,?,.,?,?,?,Pol kappa inh-2=21
O=C(/C=C/c1ccncc1)c1cc(Cl)ccc1O,-,-,-,-,-,-,.,
COC(=O)c1ccc(C)c(NC(=O)CCSc2ccc(Cl)cc2)c1,-,-,-,-,-,-,.,
CCc1ccc([C@@H]2CC=C(C(=O)O)[C@H](c3ccccc3)N2S(=O)(=O)c2ccc(C)cc2)cc1,.,-,-,-,-,-,.,
O=c1c2ccccc2n(Cc2cccc(F)c2)c(=O)n1Cc1ccccc1Cl,-,.,-,.,-,-,.,
C(=C\c1ccco1)/C1=NN(c2ccccc2)C(c2ccco2)C1 (stereo unspecified),?,-,-,?,-,-,.,
CCN(CC)Cc1c(O)c(Cl)cc2c(C)cc(=O)oc12,10µM,?,89µM,-[11.6 µM],?,20µM,?,
CC(=O)c1ccc(N2CCN(S(=O)(=O)c3ccc4c(c3)CC(=O)N4)CC2)cc1,-,-,-,-[11.6 µM],-,-,.,
CCOCCCNC(=O)c1c[nH]c2ccc(S(=O)(=O)Nc3cccc(Cl)c3C)cc2c1=O,28µM,.,?,.,?,32µM,85,Pol kappa inh-2=21
Cc1ccn2cc(CC(=O)O)nc2c1,12.6µM,-,?,-,?,14.1µM,67.5,
CCc1ccc(C(=O)c2cn(CC(=O)Nc3ccc4c(c3)OCO4)c3ccc(Cl)cc3c2=O)cc1,-,.,-,.,-,-,.,
CC(=O)N1CCN(c2ccc(NS(=O)(=O)c3ccc4c(c3)CC(=O)N4)cc2)CC1,.,.,.,.,.,.,?,
O=C(CSc1nc(-c2ccccc2)cs1)NC(=O)NCc1ccco1,-,.,-,-,?,-,.,
Cc1occc1C(=O)Nc1cccc(/C=C/C(=O)O)c1,.,-,?,?,?,17.8µM,26.9,
COc1ccc(C=NNc2ccc([N+](=O)[O-])cc2S(=O)(=O)Nc2ccccc2C(=O)O)cc1OC,.,?,-,?,-,35µM,?,
CNc1ccc(Br)cc(C(=O)/C=C/c2ccc3c(c2)OCO3)c1=O,20µM,?,35µM,?,3.2µM,10µM,?,
